Screening data: PubChem, National Center for Advancing Translational Sciences (NCATS)
In the library only some 10% were active in any assay of this set; here they are far more common.
Mm-Cpn inhibitor – Inhibitors of TCP-1 ring complex (TRiC) of Methanococcus maripaludis (MmCpn): qHTS | Chaperonin Mm-Cpn (Methanococcus maripaludis) | purified Mm-Cpn ATPase, ADP Transcreener TR-FRET | Potency, µM (titrated, usually from 76.9 µM), inactives show at the top dose activity, negative = inhibition, most hits filed as inhibitors | 330,000 compounds, 0.031% hits | AID 504842, 2011; further: potency means the concentration at half of the fitted maximal effect; nearly all actives have a fitted effect of over 80% in size
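Inhibition of chaperonin ATP hydrolysis is measured as reduced ADP production, detected by competitive TR-FRET in which signal falls with ADP. Final enzyme 25 nM and ATP 10 uM, reacted 30 min at 37°C.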
CCT chaperon mod – High-Throughput Screening for Modulators of Cytosolic Chaperonin Activity. purified chaperonin ATPase assay, HTRF ADP detection, 30 min. activity change, % (test concentration not listed), hits read low. 360,000 compounds, 0.3% hits; in the data active means activity change below about -30%
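First, chaperonin was dispensed at 40 nM or 20 nM final depending on batch activity. Next, compounds were pinned at 76 uM and ATP added at 10 uM. After 30 min at 37 °C, ADP detection reagents ran 30 min at ambient temperature.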
PLK1 PBD inh – qHTS for Inhibitors of PLK1-PDB (polo-like kinase 1 - polo-box domain): Primary Screen; Serine/threonine-protein kinase PLK1 (Homo sapiens), P53350; Plk1 PBD binding of FITC phosphopeptide, fluorescence polarization; Potency, µM, for the others: max response, negative = inhibition, actives largely listed as inhibitors; 360,000 compounds, 2.8% hits; AID 720504, 2013; further: potency means the concentration at half of the fitted maximal effect; series mostly up to about 57 µM; nearly all actives have a fitted effect of over 65% in size
Target sequence (P53350 whole entry, looked up, the tested form may be a part): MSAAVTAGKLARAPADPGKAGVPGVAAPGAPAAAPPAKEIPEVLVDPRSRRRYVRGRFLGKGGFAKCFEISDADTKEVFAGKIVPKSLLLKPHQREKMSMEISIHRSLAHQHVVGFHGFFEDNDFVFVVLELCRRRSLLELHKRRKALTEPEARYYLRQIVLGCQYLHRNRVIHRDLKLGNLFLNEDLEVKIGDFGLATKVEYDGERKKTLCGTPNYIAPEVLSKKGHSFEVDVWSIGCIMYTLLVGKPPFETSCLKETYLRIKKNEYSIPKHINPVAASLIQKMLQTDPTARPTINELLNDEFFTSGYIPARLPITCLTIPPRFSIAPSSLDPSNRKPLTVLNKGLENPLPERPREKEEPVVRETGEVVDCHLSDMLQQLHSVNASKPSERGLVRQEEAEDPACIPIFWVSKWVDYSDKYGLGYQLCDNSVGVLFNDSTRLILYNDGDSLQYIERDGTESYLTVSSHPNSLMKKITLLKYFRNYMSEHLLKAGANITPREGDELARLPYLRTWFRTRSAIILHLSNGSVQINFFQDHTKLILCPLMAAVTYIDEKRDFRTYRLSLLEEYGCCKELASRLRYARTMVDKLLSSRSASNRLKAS
Sfp inh – qHTS Assay for Inhibitors of Bacillus subtilis Sfp phosphopantetheinyl transferase (PPTase). 4'-phosphopantetheinyl transferase ffp (Bacillus subtilis), Q9F4F7. Biochemical Sfp PPTase activity, qHTS. Potency, µM, for the others: largest response in the series, negative = inhibition, most hits filed as inhibitors. 310,000 compounds, 3.5% hits. AID 1490, 2009;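 further: the enzyme is Sfp with the accession as filed and its product quenches rhodamine fluorescence; potency means the concentration at half of the fitted maximal effect; 0% = enzyme reaction without inhibitor and -100% = no enzyme wells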
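After 15 min at room temperature with compound, 15 nM Sfp received 5 uM rhodamine-CoA plus 12.5 uM BHQ-2-ybbR (50 mM Hepes pH 7.6, 10 mM MgCl2). Rate came from the fluorescence difference over 30 min, ex 525/em 598 nm.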
VDR inhibitor – Inhibitors of the vitamin D receptor (VDR): qHTS | Vitamin D3 receptor (Homo sapiens), P11473 | 400,000 compounds, 0.93% hits | Potency, µM, inactives show max response, negative = inhibition, most hits filed as inhibitors | AID 504847, 2011 | VDR-SRC2-3 peptide fluorescence polarization, 2 h; further: potency means the concentration at half of the fitted maximal effect
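Two reagent solutions held at 4 deg C in the dark were dispensed, compounds pinned at 23 nl, and the mixture incubated 2 h at room temperature. Read-out: fluorescence polarization of VDR–SRC2-3 peptide binding.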
G9a inh – qHTS Assay for Inhibitors of Histone Lysine Methyltransferase G9a; G9a H3K9 monomethylation, AlphaScreen, 2 h; Potency, µM (highest dose often 102 µM), for inactives: at the top dose activity, negative = inhibition, most hits filed as inhibitors; 350,000 compounds, 8.8% hits; AID 504332, 2011; further: potency means the concentration at half of the fitted maximal effect; nearly all actives have a fitted effect of over 75% in size
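Using a bead-based AlphaScreen, monomethylated H3K9 product from 2 h room-temperature reactions (G9a 20 nM, peptide 500 nM, SAM 20 uM) was detected with 0.5 ug/mL rabbit anti-H3K9me1 antibody.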
An asterisk follows results filed as active; ? = inconclusive; · = no result given; [ ] = another dose, or the depositor's remark. Unless noted, the call rests on the fitted dose curve; in most records, active means well fitted curve in the direction sought with a large enough effect; inconclusive means small, poorly fitted or top-dose-only effect, or another doubt; inactive means no such curve, though single readings can be large; an effect the other way counts as inactive or inconclusive. Unless noted, on the % scale 0 is the no-effect control and ±100 the full control effect.

SMILES | Mm-Cpn inhibitor | CCT chaperon mod | PLK1 PBD inh | Sfp inh | VDR inhibitor | G9a inh
COc1ccccc1C1C2=C(N=C3SCC(=O)N31)c1ccccc1CC2 (configuration not stated) | -2.6% | -2.8 | -8.6% | -13.8% | 0.3% | ?
Cc1cccc(CNC(=O)c2ccc3c(c2)N(C)C(=O)C2CCCCN32)c1 (configuration not stated) | · | · | · | · | -5.3% | -17.1%[59 µM]
COC(=O)CSc1nccc(C)n1 | 0.0% | 1.2 | -7.0% | 9.9% | -3.1% | -10.5%
Cc1nn(-c2ccccc2)c(Cl)c1/C=C1\SC(=S)N(CCCCCC(=O)O)C1=O | 3.4% | -2.2 | 23.8µM* | -4.5% | ? | 7.7%[12.7 µM]
S=C(NCCc1ccccc1)Nc1cccc2cnccc12 | -4.9% | -4.4 | ? | 50.1µM* | -13.1% | 50.1µM*
C=CCN1CCc2c(cc(O)c(O)c2Cl)C(c2cccc(C)c2)C1 (configuration not stated) | · | · | · | -24.2% | · | ·
COc1cc2c3cc1OCc1c(O)c(OC)cc4c1C(Cc1ccc(cc1)Oc1cc(ccc1O)CC3N(C)CC2)N(C)CC4 (configuration not stated) | · | · | · | 8.7% | 9.9% | ·
O=C(C1CC(=O)N(c2ccc(F)cc2)C1)N1CCN(c2ccc(F)cc2)CC1 (configuration not stated) | -4.2% | 1.5 | -0.1% | -7.3% | 26.2% | ·
Cc1cc(C)cc(N(CC(=O)N2CCN(Cc3ccccc3)CC2)S(=O)(=O)c2c(C)noc2C)c1 | 0.1% | -2.0 | -24.0% | -6.4% | -12.1% | 50.1µM*
O=C(O)COc1cccc(/C=C2/SC(=S)N(Cc3ccccc3)C2=O)c1 | -17.1% | -5.7 | 23.8µM* | 1.1% | 79.4µM* | 44.7µM*
CC[C@H](C)[C@H](NC(=O)[C@H](C)NC(=O)[C@@H](N)C(C)C)C(=O)N[C@H](C(=O)N[C@H](C(=O)N[C@@H](CC(C)C)C(=O)N[C@H](C(=O)N[C@@H](CCCCN)C(=O)O)C(C)C)C(C)C)[C@@H](C)O | · | · | · | -2.1% | 3.0% | ·
CN(C)c1ccc(NC(=O)CSC2=Nc3ccccc3C3=NC(CC(=O)NCc4ccc5c(c4)OCO5)C(=O)N23)cc1 (configuration not stated) | · | · | · | · | -0.7% | ?
O=[N+]([O-])c1ccc(N2CCCCC2)cc1N1CCOCC1 | 2.3% | -1.5 | -0.6% | 14.3% | 0.9% | -13.5%
CCOc1ccc2[nH]c(=O)c(=O)[nH]c2c1 | -0.9% | 1.5 | -8.7% | 9.0% | 8.4% | -29.5%[12.7 µM]
CC(C)c1ccc(Nc2nc3c(S(=O)(=O)c4ccc(Br)cc4)nnn3c3ccsc23)cc1 | · | · | · | · | 6.1% | -18.6%[59 µM]
CC(C)C[C@H](NC(=O)CNC(=O)[C@@H]1CCCN1C(=O)[C@H](CCCNC(=N)N)NC(=O)[C@H](CC(=O)O)NC(=O)[C@@H](NC(=O)[C@H](CC(N)=O)NC(=O)[C@@H](NC(=O)[C@H](CC(=O)O)NC(=O)CNC(=O)[C@@H](NC(=O)[C@@H](NC(=O)[C@H](C)NC(=O)[C@@H](N)CCC(N)=O)[C@@H](C)O)C(C)C)C(C)C)[C@@H](C)O)C(=O)N[C@@H](CC(C)C)C(=O)N[C@@H](CC(=O)O)C(=O)N[C@@H](CC(C)C)C(=O)N[C@@H](CCCCN)C(=O)O | · | · | · | 2.3% | 2.7% | ·
CC(C)c1ccc(OC(=O)c2cccc(S(=O)(=O)N3CCN(C)CC3)c2)cc1 | ? | 0.2 | -12.1% | -9.1% | -3.0% | 20µM*
Cc1c(Cl)cccc1NC(=O)CNc1cccc(C(F)(F)F)c1 | 1.3% | 0.5 | 2.3% | 21.1% | ? | 70.8µM*
Cc1ccc(C)n1-c1sccc1C(=O)O | -3.4% | -1.1 | 3.77µM* | 50.1µM* | 31.2% | 12.6µM*
CNC(=O)c1c(NC(=O)c2cc(=O)c3cc(C)c(C)cc3o2)sc2c1CCCC2 | · | · | · | · | 5.1% | 2.3%[59 µM]
COC(=O)CSc1cc([N+](=O)[O-])ccc1NC(=O)OC | -0.8% | -5.2 | -18.3% | -8.9% | -25.8% | 35.5µM*
CCOc1ccc(Cc2n[nH]c(=S)n2Cc2ccccc2)cc1 | 0.8% | -1.4 | -14.2% | 2.4% | -4.4% | 1.12µM*
O=C(c1ccc(C#Cc2ccccc2)o1)N1CCN(c2ccccn2)CC1 | -2.2% | -1.2 | -8.5% | ? | 18.5% | 44.7µM*
CC(C)(C)c1ccc(Oc2ccc(NC(=O)c3ccccc3C(=O)O)cn2)cc1 | -1.8% | 0.0 | -1.6% | 11.0% | -7.1% | 56.2µM*
O=S(=O)(NCCc1csc2nc(-c3ccccc3)nn12)c1cccs1 | · | · | · | · | 9.0% | 7.7%[59 µM]
SMILES | Mm-Cpn inhibitor | CCT chaperon mod | PLK1 PBD inh | Sfp inh | VDR inhibitor | G9a inh
CC(CC(=O)O)Nc1ccccc1O (configuration not stated) | -2.9% | 0.6 | 2.3% | 35.5µM* | 12.7% | 2µM*
Cc1cc(C(=O)Nc2ccc3c(c2)OCCO3)c(C)o1 | 2.2% | -0.4 | ? | 15.9% | -10.1% | ?
O=C(Cc1ccc(-n2c(=S)[nH]c3ccccc3c2=O)cc1)N1CCC(N2CCCCC2)CC1 | 0.2% | -1.8 | -1.4% | -10.8% | -16.9% | 50.1µM*
CCOc1ccc(OCCn2c(=S)[nH]c3ccccc32)cc1 | -0.3% | 0.6 | 13.4µM* | -83.1% | ? | 7.08µM*
Cc1ccc(NC(=O)Cn2c(=O)c3ccccc3n3nncc23)cc1 | · | · | · | · | -2.4% | -45.7%[59 µM]
Cn1c(N)c(C(=O)COC(=O)c2ccccn2)c(=O)n(C)c1=O | 0.1% | -0.8 | -0.2% | 6.0% | 30.4% | 20µM*
COc1ccccc1S(=O)(=O)Cc1ccc(C(=O)N2CCN(c3ccccn3)CC2)o1 | 1.7% | 0.1 | 26.7µM* | 79.4µM* | ? | -2.7%[59 µM]
Cc1cc(C2=NNC(=NCCc3ccccc3)SC2)c(C)n1CC1CCCO1 (configuration not stated) | 2.3% | -1.7 | -18.1% | 50.1µM* | -12.0% | 35.5µM*
CCOC(=O)C(C(=O)OCC)C(Nc1ccc(Br)cc1)c1ccccc1 (configuration not stated) | -2.4% | 0.9 | -7.1% | -4.4% | 79.4µM* | 6.3%[59 µM]
CCOC(=O)CSc1nnc(-c2ccccc2)c(-c2ccccc2)n1 | -0.6% | -0.1 | -24.6% | -2.2% | 5.6% | 47.1%
O=C(CSc1n[nH]c(=O)[nH]c1=O)c1cccc([N+](=O)[O-])c1 | 1.7% | 0.8 | -28.1% | -5.4% | -13.1% | 31.6µM*
O=C(NCC(c1cccnc1)N1CCN(Cc2ccccc2)CC1)C(=O)Nc1cccc(Cl)c1 (configuration not stated) | · | · | · | · | 8.1% | 3.0%[59 µM]
COc1cccc(CN2CCN(C(=O)c3ccc(-c4ccccc4)cc3)CC2)c1 | 0.8%[15.4 µM] | -0.1 | -0.4% | -15.7% | 0.1% | 12.6µM*
COc1ccc(-c2noc(CCC(=O)NCc3cccnc3)n2)cc1OC | -0.6% | 1.2 | -7.6% | -5.9% | 2.1% | 70.8µM*
